This is a sample that favours compounds with a hit; in the whole collection about 9.2% have one here.
SMN2 splice up = qHTS Assay for Enhancers of SMN2 Splice Variant Expression. HEK293 SMN2-luciferase splicing reporter, luminescence, 30-36 h. Potency, µM (top dose mostly 46.1 µM), for the others: at the highest dose activity change, positive = activation, actives largely listed as activators. 210,000 compounds, 2.8% hits. AID 1458, 2008; also: % of control where 0% means no effect; nearly all actives have a fitted effect of over 55% in size
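HEK293 cells carry an SMN2 minigene-luciferase reporter in which exon 7 inclusion puts luciferase in frame. Cells were seeded at 2000 cells/well, attached for 10-12 hours, then exposed to compounds for 30-36 hours at 37C before ONE-Glo luminescence.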
Rab9 promoter act = qHTS Assay for Rab9 Promoter Activators; Huh7 Rab9 promoter-luciferase reporter, luminescence, 24 h; Potency, µM (doses to about 9.22 µM), for inactives: top-dose activation, negative = inhibition, hits mostly activators; 320,000 compounds, 2.8% hits; AID 485297, 2010; also: % of control where 0% means no effect; nearly all actives have a fitted effect of over 60% in size
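Huh7 cells stably carrying a Rab9 promoter-luciferase reporter, 1500 cells per well in OP-MEM I with 10% FBS, treated with compound 24 hours at 37C. Luciferase activity read by luminescence after 10 minutes with Amplite reagent.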
ELG1 DNA repair = qHTS screen for small molecules that inhibit ELG1-dependent DNA repair in human embryonic kidney (HEK293T) cells expressing luciferase-tagged ELG1. HEK293T ELG1-luciferase reporter, luminescence, 16 h; DNA damage induced by 5-fluorouridine. Potency, µM (top dose mostly 46.1 µM), without a hit: top-dose activity change, negative = inhibition, hits mostly inhibitors. 330,000 compounds, 2.3% hits; also: % is scaled to controls: 0 for no effect and ±100 for the full control effect; nearly all actives have a fitted effect of over 55% in size
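In this reporter screen, reduction of luminescence relative to DMSO vehicle indicated activity. Compounds and 5-fluorouridine were added together to 2,000 cells per well, incubated for 16 hr at 37 °C, then developed with ONE-Glo.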
FLuc counter = qHTS profiling assay for firefly luciferase inhibitor/activator using purifed enzyme and Km concentrations of substrates (counterscreen for miR-21 project). Luciferin 4-monooxygenase (Photinus pyralis), P08659. purified FLuc, Km substrates, luminescence inhibition. Potency, µM (series often up to 57.5 µM), for the others: at the top dose activity change, negative = inhibition, actives largely listed as inhibitors. 360,000 compounds, 6.9% hits. AID 588342, 2011;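 also: plate controls were vehicle for no effect and reference inhibitor for full effect; nearly all actives have a fitted effect of over 55% in size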
Target sequence (P08659 whole entry, looked up): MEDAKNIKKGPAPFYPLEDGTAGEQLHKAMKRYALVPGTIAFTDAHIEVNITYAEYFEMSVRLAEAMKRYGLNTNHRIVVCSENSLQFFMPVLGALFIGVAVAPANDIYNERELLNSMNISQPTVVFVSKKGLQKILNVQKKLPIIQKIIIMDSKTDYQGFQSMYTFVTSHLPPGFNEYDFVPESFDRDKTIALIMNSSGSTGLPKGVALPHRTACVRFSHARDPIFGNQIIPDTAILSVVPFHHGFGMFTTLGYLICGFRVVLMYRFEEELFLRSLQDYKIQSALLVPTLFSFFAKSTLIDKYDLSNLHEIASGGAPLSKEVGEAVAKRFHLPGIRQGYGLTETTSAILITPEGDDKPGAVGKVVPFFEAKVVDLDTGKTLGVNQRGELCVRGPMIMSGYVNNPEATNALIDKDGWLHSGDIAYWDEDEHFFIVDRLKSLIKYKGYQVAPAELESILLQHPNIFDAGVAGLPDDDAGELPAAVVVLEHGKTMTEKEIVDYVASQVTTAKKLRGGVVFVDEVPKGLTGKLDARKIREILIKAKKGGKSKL
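Biochemical qHTS of compounds, final roughly 60 µM downward over six points, against 10 nM purified firefly luciferase using Km concentrations of substrates (10 uM D-luciferin, 10 uM ATP) in Tris acetate pH 7.5 buffer; luminescence output.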
NPC1 promoter act = qHTS Assay for NPC1 Promoter Activators; Potency, µM (titrated, usually from 9.22 µM), for inactives: top-dose activation, actives largely listed as activators; Huh7 NPC1 promoter luciferase reporter, 24 h; 320,000 compounds, 2.4% hits; also: % of control where 0% means no effect; nearly all actives have a fitted effect of over 60% in size
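Luminescence read-out of NPC1 promoter-driven luciferase in stably transfected Huh7 cells; compounds delivered in DMSO and left 24 h at 37C, 5% CO2, qHTS titration format.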
ELG1 genotox = qHTS screen for small molecules that induce genotoxicity in human embryonic kidney (HEK293T) cells expressing luciferase-tagged ELG1. 330,000 compounds, 1.3% hits. Potency, µM (doses to about 46 µM), for inactives: top-dose activity change, positive = activation, hits mostly activators. HEK293T ELG1-luciferase reporter, luminescence, 16 h; also: % of control where 0% means no effect; nearly all actives have a fitted effect of over 60% in size
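Quantitative HTS format in 1536-well plates. HEK293T ELG1-luciferase reporter cells receive test compound and are incubated 16 hr at 37 °C, 5% CO2; ONE-Glo added, 30 min room temperature, then luminescence read.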
The depositor's hits bear a star. Calls follow the shape of the dose curve; as a rule, active = well fitted curve in the direction sought with a large enough effect; inconclusive = small, poorly fitted or top-dose-only effect, or another doubt; inactive = no such curve, though single readings can be large; an effect the other way counts as inactive or inconclusive. Potency is read from the fitted curve at half-maximal effect.

What do the screens show for `O=[N+]([O-])c1cccc(/C=N/Nc2ccccn2)c1`?
SMN2 splice up: 11µM*; Rab9 promoter act: 4µM*; ELG1 DNA repair: inconclusive; FLuc counter: 3µM*; NPC1 promoter act: inconclusive; ELG1 genotox: inconclusive

How did COc1ccc(/C=C/C(=O)c2ccc(O)cc2)cc1 do in these assays?
Rab9 promoter act: inconclusive; ELG1 DNA repair: inconclusive; FLuc counter: 3.4µM*; NPC1 promoter act: 11%; ELG1 genotox: inconclusive

How did Cc1ccc(CN(C(=O)c2csnn2)C(C(=O)NC2CCCC2)c2ccco2)cc1 (stereo unspecified) do in these assays?
Rab9 promoter act: 5%; ELG1 DNA repair: 2%; FLuc counter: 4%; NPC1 promoter act: -2%; ELG1 genotox: 2%

What do the screens show for `Cc1ccccc1CNC(=O)c1ccc(CN2CC(=O)N3CCCCC3C2=O)cc1` (stereo unspecified)?
FLuc counter: -3%

Results for Cn1c(-c2ccccc2)c(/C=N/NC(=O)c2ccc(O)cc2)c2ccccc21 ?
Rab9 promoter act: inconclusive; ELG1 DNA repair: inconclusive; FLuc counter: 0.95µM*; NPC1 promoter act: inconclusive; ELG1 genotox: inconclusive

Results for COc1cccc(-c2cc(C(=O)N3CCOCC3)no2)c1 ?
Rab9 promoter act: 1.4µM*; ELG1 DNA repair: inconclusive; FLuc counter: 8.5µM*; NPC1 promoter act: 1.3µM*; ELG1 genotox: inconclusive

What do the screens show for `CCCCN(C(=O)C1CCN(C(=O)c2ccccc2C)CC1)c1c(N)n(CCCC)c(=O)[nH]c1=O`?
Rab9 promoter act: 0%; ELG1 DNA repair: -2%; FLuc counter: 4%; NPC1 promoter act: -10%; ELG1 genotox: -2%

What do the screens show for `O=C(Nc1ccc2nc(-c3ccco3)c(-c3ccco3)nc2c1)NC1CC1`?
SMN2 splice up: -19%; Rab9 promoter act: 28%; ELG1 DNA repair: inconclusive; FLuc counter: 6µM*; NPC1 promoter act: 18%; ELG1 genotox: 0%

How did CCOC(=O)c1c(C)[nH]c(C2=NNC(=Nc3ccccc3)SC2)c1C do in these assays?
Rab9 promoter act: 2.5µM*; ELG1 DNA repair: inconclusive; FLuc counter: 12µM*; NPC1 promoter act: inconclusive; ELG1 genotox: -6%

How did Nc1[nH]c(N=NC(=O)c2ccc(F)cc2)c2ccccc12 do in these assays?
Rab9 promoter act: 4µM*; ELG1 DNA repair: inconclusive; FLuc counter: 7.6µM*; NPC1 promoter act: inconclusive; ELG1 genotox: inconclusive

What do the screens show for `CCOc1ccc(C(=O)c2cn(CC(=O)Nc3cc(OC)cc(OC)c3)c3ccc(F)cc3c2=O)cc1`?
SMN2 splice up: 11%; FLuc counter: -5%

Results for CNC(=O)c1ccc(NC(=O)c2nsc3ccccc23)cc1 ?
SMN2 splice up: 2µM*; FLuc counter: 1.5µM*

How did COC(=O)Cc1ccc(NC(=S)N2CCC(Cc3ccccc3)CC2)cc1 do in these assays?
Rab9 promoter act: 8%; ELG1 DNA repair: 1%; FLuc counter: 4.8µM*; NPC1 promoter act: 1%; ELG1 genotox: -3%

How did Cc1cccc(NC(=O)c2ccoc2C)n1 do in these assays?
SMN2 splice up: 18µM*; Rab9 promoter act: 27%; ELG1 DNA repair: inconclusive; FLuc counter: inconclusive; NPC1 promoter act: 18%; ELG1 genotox: inconclusive

What do the screens show for `O=C(Nc1ccc(N2CCCC2)c(Cl)c1)c1cccnc1`?
SMN2 splice up: 16µM*; Rab9 promoter act: 2.8µM*; ELG1 DNA repair: inconclusive; FLuc counter: 12µM*; NPC1 promoter act: 3.2µM*; ELG1 genotox: 5%

How did Nc1nc(SCC(=O)NCCc2ccccc2)[nH]c(=O)c1-c1ccccc1 do in these assays?
SMN2 splice up: -17%; Rab9 promoter act: -2%; ELG1 DNA repair: -20%; FLuc counter: 2%; NPC1 promoter act: -8%; ELG1 genotox: -6%

How did Cc1ccc(N(CC(=O)Nc2ccc3c(c2)OCCO3)S(C)(=O)=O)cc1 do in these assays?
Rab9 promoter act: inconclusive; ELG1 DNA repair: inconclusive; FLuc counter: 19µM*; NPC1 promoter act: inconclusive; ELG1 genotox: 13%

What do the screens show for `CC1CCCCN1CCCNC(=O)c1[nH]c2ccccc2c1Sc1ccc(Cl)cc1` (stereo unspecified)?
FLuc counter: -2%

What do the screens show for `CCOc1ccc(S(N)(=O)=O)cc1-c1nc2c(C(C)(C)C)nn(C)c2c(=O)[nH]1`?
Rab9 promoter act: -1%; ELG1 DNA repair: -11%; FLuc counter: -2%; NPC1 promoter act: 0%; ELG1 genotox: 3%

How did COc1ccc(OC)c(NC(=O)CN2CCC(C(=O)c3ccc(C)cc3)CC2)c1 do in these assays?
SMN2 splice up: 2%; Rab9 promoter act: -3%; ELG1 DNA repair: 21µM*; FLuc counter: 0%; NPC1 promoter act: 7%; ELG1 genotox: -13%

How did CC(=O)Nc1ccccc1-c1nc2ccccc2n(CC(=O)Nc2cccc(C)c2C)c1=O do in these assays?
FLuc counter: -2%

How did O=C(/C=C/c1ccco1)Nc1ccc(F)cc1 do in these assays?
Rab9 promoter act: 4µM*; FLuc counter: 13µM*; NPC1 promoter act: 4µM*

Results for CC(C)(CO)[C@@H](O)C(=O)NCCC(=O)O ?
Rab9 promoter act: 0%; ELG1 DNA repair: 9%; FLuc counter: 1%; NPC1 promoter act: -2%; ELG1 genotox: -6%

Results for COc1ccc(C(=O)Sc2ccc(Cl)cc2)cc1OC ?
SMN2 splice up: 3%; Rab9 promoter act: -4%; ELG1 DNA repair: 8%; FLuc counter: 2.7µM*; NPC1 promoter act: -14%; ELG1 genotox: -1%

Bioassay records from PubChem.
